Reference: PubChem BioAssay AID1159580 (chemical genetic matrix, 2015)
Out of some 5,500 compounds screened, about 2,000 (36%) were called active. Roughly 18% stayed inconclusive and do not appear here. Rule as the data show it: active = normalized growth mostly below about 0.91 (no sharp cut-off); inconclusive = no clear call, values can overlap the other calls; inactive = mostly above about 0.92. This is one part of the list.

Assay: chemical genetic growth profiling, strain panel (AID 1159580);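 also: tested at 20 µM; growth read once vehicle control cultures reached saturation at 30 °C; 1 = growth at the plate median or of vehicle wells; lower values mean less growth of the strain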
Conditions: S. cerevisiae deletion strains, growth OD
[1] = locus YAR019C, strain CDC15, hits give low values
[2] = locus YBL105C, strain PKC1, hits give low values
[3] = locus YBR135W, strain CKS1, hits give low values
[4] = locus YBR136W, strain MEC1, hits give low values
[5] = locus YDL017W, strain CDC7, hits give low values
[6] = locus YDL101C, strain DUN1, hits give low values
[7] = locus YDL214C, strain PRR2, hits give low values
[8] = locus YDR052C, strain DBF4, hits give low values
[9] = locus YDR054C, strain cdc34, hits give low values
[10] = locus YDR226W, strain ADK1, hits give low values
[11] = locus YDR477W, strain SNF1, hits give low values
[12] = locus YER123W, strain YCK3, hits give low values
[13] = locus YER133W, strain GLC7, hits give low values
[14] = locus YFL029C, strain CAK1, hits give low values
[15] = locus YFR003C, strain YPI1, hits give low values
[16] = locus YFR019W, strain FAB1, hits give low values
[17] = locus YFR028C, strain CDC14, hits give low values
[18] = locus YGR040W, strain KSS1, hits give low values
[19] = locus YGR052W, strain FMP48, hits give low values
[20] = locus YGR092W, strain DBF2, hits give low values
[21] = locus YHR030C, strain SLT2, hits give low values
[22] = locus YHR079C, strain IRE1, hits give low values
[23] = locus YHR082C, strain KSP1, hits give low values
[24] = locus YHR205W, strain SCH9, hits give low values
[25] = locus YIL147C, strain SLN1, hits give low values
[26] = locus YJL095W, strain BCK1, hits give low values
[27] = locus YJL157C, strain FAR1, hits give low values
[28] = locus YJR066W, strain TOR1 (second series), hits give low values
[29] = locus YJR066W, strain TOR1, hits give low values
[30] = locus YKL048C, strain ELM1, hits give low values
[31] = locus YKL067W, strain YNK1, hits give low values
[32] = locus YKL101W, strain HSL1, hits give low values
[33] = locus YKL193C, strain SDS22, hits give low values
[34] = locus YKL203C, strain TOR2, hits give low values
[35] = locus YLR113W, strain HOG1, hits give low values
[36] = locus YLR133W, strain CKI1, hits give low values
[37] = locus YLR403W, strain SFP1, hits give low values
[38] = locus YML070W, strain DAK1, hits give low values
[39] = locus YMR001C, strain CDC5, hits give low values
[40] = locus YMR205C, strain PFK2 (second series), hits give low values
[41] = locus YMR277W, strain FCP1, hits give low values
[42] = locus YNL006W, strain LST8, hits give low values
[43] = locus YNL020C, strain ARK1, hits give low values
[44] = locus YNL183C, strain NPR1, hits give low values
[45] = locus YNL222W, strain SSU72, hits give low values
[46] = locus YNL307C, strain MCK1 (second series), hits give low values
[47] = locus YOL078W, strain AVO1, hits give low values
[48] = locus YOL136C, strain PFK27, hits give low values
[49] = locus YOR061W, strain CKA2, hits give low values
[50] = locus YOR119C, strain RIO1, hits give low values
[51] = locus YOR231W, strain MKK1, hits give low values
[52] = locus YOR329C, strain SCD5, hits give low values
[53] = locus YPL031C, strain PHO85, hits give low values
[54] = locus YPL153C, strain RAD53, hits give low values
[55] = locus YPL204W, strain HRR25, hits give low values
[56] = locus YPL209C, strain IPL1, hits give low values
[57] = locus YPL256C, strain CLN2, hits give low values
[58] = locus YPR025C, strain CCL1, hits give low values
[59] = locus YPR106W, strain ISR1, hits give low values
[60] = strain NNK1, hits give low values
[61] = strain TSCII, hits give low values

Measured: normalized growth

COC(=O)/C=C1/OC(c2ccc(OC)cc2)=CC1=O
inactive: [5] 0.968 | [8] 0.981 | [10] 0.923 | [15] 0.98 | [25] 0.978 | [42] 0.989 | [52] 0.988
active: [1] 0.283 | [2] 0.594 | [3] 0.428 | [4] 0.671 | [6] 0.447 | [7] 0.105 | [9] 0.464 | [11] 0.101 | [12] 0.102 | [13] 0.0947 | [14] 0.177 | [16] 0.099 | [17] 0.433 | [18] 0.108 | [19] 0.125 | [20] 0.154 | [21] 0.14 | [22] 0.29 | [23] 0.143 | [24] 0.0277 | [26] 0.124 | [27] 0.121 | [28] 0.102 | [29] 0.15 | [30] 0.402 | [31] 0.0947 | [32] 0.156 | [33] 0.221 | [34] 0.103 | [35] 0.163 | [36] 0.129 | [37] 0.16 | [38] 0.0894 | [39] 0.273 | [40] 0.152 | [41] 0.274 | [43] 0.315 | [44] 0.115 | [45] 0.499 | [46] 0.123 | [47] 0.316 | [48] 0.102 | [49] 0.308 | [50] 0.108 | [51] 0.23 | [53] 0.103 | [54] 0.221 | [55] 0.282 | [56] 0.5 | [57] 0.154 | [58] 0.576 | [59] 0.507 | [60] 0.11 | [61] 0.265

CO/N=C1/CC(C)(C)Cc2c(-c3ccn(C(=O)Nc4cccc(Cl)c4)n3)sc(SC)c21
active: [21] 1.16 [resistant]
inactive: [1] 0.981 | [2] 0.965 | [3] 0.968 | [4] 0.969 | locus YBR160W, strain CDC28, hits give low values 0.964 | [5] 0.967 | locus YDL028C, strain MPS1, hits give low values 0.963 | [6] 0.975 | locus YDL108W, strain KIN28, hits give low values 0.959 | locus YDL132W, strain cdc53, hits give low values 0.967 | [7] 0.983 | [8] 0.973 | [9] 0.971 | [10] 0.974 | [11] 0.996 | [12] 0.993 | [13] 1 | locus YFL009W, strain cdc4, hits give low values 0.963 | [14] 0.978 | [15] 0.96 | [16] 1 | [17] 0.969 | [18] 1 | [19] 1.02 | [20] 1 | [22] 1.13 | [23] 1.1 | [24] 0.989 | [25] 0.972 | [26] 1.02 | locus YJL128C, strain PBS2, hits give low values 0.952 | [27] 0.996 | locus YJR016C, strain ILV3, hits give low values 0.97 | [28] 1.06 | [29] 1.1 | [30] 0.993 | [31] 0.98 | [32] 0.988 | [33] 0.968 | [34] 1.06 | [35] 0.968 | [36] 0.98 | [37] 1.02 | [38] 0.984 | [39] 0.977 | [40] 0.978 | [41] 0.97 | [42] 0.981 | [43] 0.983 | locus YNL161W, strain CBK1, hits give low values 0.977 | [44] 1.03 | locus YNL207W, strain RIO2, hits give low values 0.971 | [45] 0.969 | [46] 0.992 | [47] 0.966 | [48] 0.993 | [49] 0.98 | [50] 1.05 | [51] 0.984 | [52] 0.971 | [53] 1.02 | [54] 1.04 | [55] 1.02 | [56] 0.969 | [57] 1.13 | [58] 0.963 | [59] 0.975 | locus YPR111W, strain DBF20, hits give low values 0.962 | [60] 0.989 | [61] 0.977
